Results taken from ChEMBL document CHEMBL1961873, “Compounds: GSK PKIS; Assays: Nanosyn kinase panel” (2012).

Experiments:
[1] = target: Rho-associated protein kinase 1 (Homo sapiens) (UniProt Q13464); details: at 1 µM;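 further: reported values are mean percent inhibition of ROCK1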
[2] = target: Rho-associated protein kinase 2 (Homo sapiens) (UniProt O75116); details: at 0.1 µM
[3] = target: Rho-associated protein kinase 2 (Homo sapiens) (UniProt O75116); details: at 1 µM
[4] = target: Ribosomal protein S6 kinase alpha-1 (Homo sapiens) (UniProt Q15418); details: at 0.1 µM
[5] = target: Ribosomal protein S6 kinase alpha-1 (Homo sapiens) (UniProt Q15418); details: at 1 µM
[6] = target: Ribosomal protein S6 kinase alpha-3 (Homo sapiens) (UniProt P51812); details: at 0.1 µM
Sequence of Ribosomal protein S6 kinase alpha-3 (Homo sapiens) (P51812 whole entry): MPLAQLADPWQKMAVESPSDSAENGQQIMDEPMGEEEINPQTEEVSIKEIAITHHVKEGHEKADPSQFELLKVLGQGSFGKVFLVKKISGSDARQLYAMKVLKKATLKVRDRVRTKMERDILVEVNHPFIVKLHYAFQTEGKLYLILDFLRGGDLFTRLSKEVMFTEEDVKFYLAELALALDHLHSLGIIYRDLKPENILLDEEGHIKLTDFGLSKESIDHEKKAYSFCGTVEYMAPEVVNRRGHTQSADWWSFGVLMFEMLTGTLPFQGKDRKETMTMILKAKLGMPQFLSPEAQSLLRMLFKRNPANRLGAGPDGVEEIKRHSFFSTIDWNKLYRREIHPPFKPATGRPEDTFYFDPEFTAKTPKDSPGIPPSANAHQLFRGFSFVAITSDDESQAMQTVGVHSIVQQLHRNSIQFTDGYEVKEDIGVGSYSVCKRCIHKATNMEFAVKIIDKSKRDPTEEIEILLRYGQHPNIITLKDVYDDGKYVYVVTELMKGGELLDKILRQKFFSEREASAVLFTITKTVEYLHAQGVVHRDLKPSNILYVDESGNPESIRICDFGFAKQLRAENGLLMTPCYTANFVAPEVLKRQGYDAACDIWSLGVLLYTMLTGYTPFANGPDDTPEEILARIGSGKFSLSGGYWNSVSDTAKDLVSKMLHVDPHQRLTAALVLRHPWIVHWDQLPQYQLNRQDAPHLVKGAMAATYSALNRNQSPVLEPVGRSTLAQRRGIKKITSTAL

[7] = target: Ribosomal protein S6 kinase alpha-3 (Homo sapiens) (UniProt P51812); details: at 1 µM
[8] = target: Ribosomal protein S6 kinase alpha-2 (Homo sapiens) (UniProt Q15349); details: at 0.1 µM
Sequence of Ribosomal protein S6 kinase alpha-2 (Homo sapiens) (Q15349 whole entry): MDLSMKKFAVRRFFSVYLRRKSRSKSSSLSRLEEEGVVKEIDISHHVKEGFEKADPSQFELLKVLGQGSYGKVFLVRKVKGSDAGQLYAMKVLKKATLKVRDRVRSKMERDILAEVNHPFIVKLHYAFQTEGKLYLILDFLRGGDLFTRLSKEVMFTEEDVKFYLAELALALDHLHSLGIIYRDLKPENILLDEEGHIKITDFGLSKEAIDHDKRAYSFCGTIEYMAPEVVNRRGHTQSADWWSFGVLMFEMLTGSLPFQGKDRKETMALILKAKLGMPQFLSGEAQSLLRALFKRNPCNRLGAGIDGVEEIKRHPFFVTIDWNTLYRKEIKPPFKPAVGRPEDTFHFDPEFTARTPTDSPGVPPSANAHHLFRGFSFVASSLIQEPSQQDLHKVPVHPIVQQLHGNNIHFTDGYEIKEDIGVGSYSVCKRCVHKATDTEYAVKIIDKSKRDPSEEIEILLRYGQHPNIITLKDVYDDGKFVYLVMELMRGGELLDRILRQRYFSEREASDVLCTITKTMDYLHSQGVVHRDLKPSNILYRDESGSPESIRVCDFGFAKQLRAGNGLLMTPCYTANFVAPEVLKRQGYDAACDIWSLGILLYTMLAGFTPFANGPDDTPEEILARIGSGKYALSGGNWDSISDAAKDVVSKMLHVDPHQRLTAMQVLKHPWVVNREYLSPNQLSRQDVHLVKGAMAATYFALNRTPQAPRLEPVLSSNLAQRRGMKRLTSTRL

[9] = target: Ribosomal protein S6 kinase alpha-2 (Homo sapiens) (UniProt Q15349); details: at 1 µM
[10] = target: Ribosomal protein S6 kinase alpha-6 (Homo sapiens) (UniProt Q9UK32); details: at 0.1 µM
Sequence of Ribosomal protein S6 kinase alpha-6 (Homo sapiens) (Q9UK32 whole entry): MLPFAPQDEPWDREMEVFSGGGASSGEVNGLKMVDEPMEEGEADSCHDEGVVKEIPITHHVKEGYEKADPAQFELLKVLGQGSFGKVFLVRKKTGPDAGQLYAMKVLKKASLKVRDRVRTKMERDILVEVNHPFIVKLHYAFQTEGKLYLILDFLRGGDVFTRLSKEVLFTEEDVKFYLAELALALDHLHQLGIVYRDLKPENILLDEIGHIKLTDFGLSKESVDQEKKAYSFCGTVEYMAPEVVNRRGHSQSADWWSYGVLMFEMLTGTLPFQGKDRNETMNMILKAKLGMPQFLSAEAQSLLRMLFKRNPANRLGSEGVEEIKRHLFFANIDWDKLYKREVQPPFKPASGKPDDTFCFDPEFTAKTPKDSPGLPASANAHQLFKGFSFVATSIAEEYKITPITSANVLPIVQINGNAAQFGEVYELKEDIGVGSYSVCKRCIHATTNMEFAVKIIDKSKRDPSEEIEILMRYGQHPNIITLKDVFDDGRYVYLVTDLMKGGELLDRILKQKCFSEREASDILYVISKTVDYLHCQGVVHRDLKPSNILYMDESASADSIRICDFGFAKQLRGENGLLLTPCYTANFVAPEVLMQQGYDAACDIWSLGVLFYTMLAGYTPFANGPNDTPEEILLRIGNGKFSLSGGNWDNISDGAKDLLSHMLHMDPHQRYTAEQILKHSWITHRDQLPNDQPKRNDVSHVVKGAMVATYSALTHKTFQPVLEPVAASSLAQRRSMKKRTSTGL

[11] = target: Ribosomal protein S6 kinase alpha-6 (Homo sapiens) (UniProt Q9UK32); details: at 1 µM
[12] = target: T1, Serine/threonine-protein kinase Sgk1 (Homo sapiens) (UniProt O00141); details: at 0.1 µM
T1 sequence (whole entry): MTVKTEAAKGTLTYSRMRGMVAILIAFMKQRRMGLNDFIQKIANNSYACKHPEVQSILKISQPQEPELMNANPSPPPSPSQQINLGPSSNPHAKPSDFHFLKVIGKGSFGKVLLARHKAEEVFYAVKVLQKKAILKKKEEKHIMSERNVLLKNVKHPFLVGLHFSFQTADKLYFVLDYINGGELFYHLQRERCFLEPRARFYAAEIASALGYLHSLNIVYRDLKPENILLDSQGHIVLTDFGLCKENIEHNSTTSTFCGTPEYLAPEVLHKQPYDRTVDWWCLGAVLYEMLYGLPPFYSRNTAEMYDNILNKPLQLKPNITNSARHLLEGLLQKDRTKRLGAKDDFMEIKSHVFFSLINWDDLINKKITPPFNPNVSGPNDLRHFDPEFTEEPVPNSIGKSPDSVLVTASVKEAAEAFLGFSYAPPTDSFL

[13] = target: T1, Serine/threonine-protein kinase Sgk1 (Homo sapiens); details: at 1 µM
[14] = target: T2, Serine/threonine-protein kinase Sgk2 (Homo sapiens) (UniProt Q9HBY8); details: at 0.1 µM
T2 sequence (whole entry): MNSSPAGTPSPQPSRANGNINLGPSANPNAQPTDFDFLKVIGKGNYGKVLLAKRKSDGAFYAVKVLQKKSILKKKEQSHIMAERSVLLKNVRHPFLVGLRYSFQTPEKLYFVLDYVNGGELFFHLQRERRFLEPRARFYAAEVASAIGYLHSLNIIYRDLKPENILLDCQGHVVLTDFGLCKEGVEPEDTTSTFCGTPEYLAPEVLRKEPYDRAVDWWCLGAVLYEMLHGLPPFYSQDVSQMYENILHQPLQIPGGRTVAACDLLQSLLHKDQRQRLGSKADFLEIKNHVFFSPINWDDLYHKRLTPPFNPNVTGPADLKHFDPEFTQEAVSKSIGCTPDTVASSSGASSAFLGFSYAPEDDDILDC

[15] = target: T2, Serine/threonine-protein kinase Sgk2 (Homo sapiens); details: at 1 µM
[16] = target: T3, Serine/threonine-protein kinase Sgk3 (Homo sapiens) (UniProt Q96BR1); details: at 0.1 µM
T3 sequence (whole entry): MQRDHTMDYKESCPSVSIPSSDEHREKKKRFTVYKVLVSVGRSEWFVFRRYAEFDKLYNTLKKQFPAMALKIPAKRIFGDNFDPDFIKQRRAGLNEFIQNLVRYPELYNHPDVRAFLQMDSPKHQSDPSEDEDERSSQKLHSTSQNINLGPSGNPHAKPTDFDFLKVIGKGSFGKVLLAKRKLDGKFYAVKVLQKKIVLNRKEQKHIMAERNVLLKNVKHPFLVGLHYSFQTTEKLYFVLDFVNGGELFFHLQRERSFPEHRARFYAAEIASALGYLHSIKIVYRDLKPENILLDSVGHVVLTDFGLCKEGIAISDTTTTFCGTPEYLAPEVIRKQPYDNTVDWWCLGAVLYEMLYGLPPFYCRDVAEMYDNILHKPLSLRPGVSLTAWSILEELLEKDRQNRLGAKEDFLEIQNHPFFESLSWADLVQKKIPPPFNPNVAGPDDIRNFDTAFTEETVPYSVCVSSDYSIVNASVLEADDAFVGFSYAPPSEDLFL

[17] = target: T3, Serine/threonine-protein kinase Sgk3 (Homo sapiens); details: at 1 µM
[18] = target: 5'-AMP-activated protein kinase catalytic subunit alpha-1 (Homo sapiens) (UniProt Q13131); details: at 0.1 µM
Sequence of 5'-AMP-activated protein kinase catalytic subunit alpha-1 (Homo sapiens) (Q13131 whole entry, looked up): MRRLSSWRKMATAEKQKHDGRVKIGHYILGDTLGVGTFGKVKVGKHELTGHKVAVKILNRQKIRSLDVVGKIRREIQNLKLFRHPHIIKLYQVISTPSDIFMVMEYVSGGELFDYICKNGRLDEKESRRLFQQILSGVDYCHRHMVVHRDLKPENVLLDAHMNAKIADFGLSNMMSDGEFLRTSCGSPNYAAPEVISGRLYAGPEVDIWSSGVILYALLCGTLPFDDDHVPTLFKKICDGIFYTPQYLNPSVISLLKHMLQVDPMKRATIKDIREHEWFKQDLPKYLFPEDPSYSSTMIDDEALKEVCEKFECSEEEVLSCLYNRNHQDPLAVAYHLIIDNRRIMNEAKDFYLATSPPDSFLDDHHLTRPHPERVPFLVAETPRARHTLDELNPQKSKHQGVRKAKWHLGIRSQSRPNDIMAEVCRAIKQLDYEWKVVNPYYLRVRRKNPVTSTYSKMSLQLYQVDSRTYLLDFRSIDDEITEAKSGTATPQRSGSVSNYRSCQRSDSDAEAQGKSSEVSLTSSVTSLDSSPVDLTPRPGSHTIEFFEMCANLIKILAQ

[19] = target: 5'-AMP-activated protein kinase catalytic subunit alpha-1 (Homo sapiens) (UniProt Q13131); details: at 1 µM
[20] = target: 5'-AMP-activated protein kinase catalytic subunit alpha-2 (Homo sapiens) (UniProt P54646); details: at 0.1 µM;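 further: mean inhibition measured on the AMPK complex of alpha2, beta1 and gamma1 subunits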
Sequence of 5'-AMP-activated protein kinase catalytic subunit alpha-2 (Homo sapiens) (P54646 whole entry, looked up): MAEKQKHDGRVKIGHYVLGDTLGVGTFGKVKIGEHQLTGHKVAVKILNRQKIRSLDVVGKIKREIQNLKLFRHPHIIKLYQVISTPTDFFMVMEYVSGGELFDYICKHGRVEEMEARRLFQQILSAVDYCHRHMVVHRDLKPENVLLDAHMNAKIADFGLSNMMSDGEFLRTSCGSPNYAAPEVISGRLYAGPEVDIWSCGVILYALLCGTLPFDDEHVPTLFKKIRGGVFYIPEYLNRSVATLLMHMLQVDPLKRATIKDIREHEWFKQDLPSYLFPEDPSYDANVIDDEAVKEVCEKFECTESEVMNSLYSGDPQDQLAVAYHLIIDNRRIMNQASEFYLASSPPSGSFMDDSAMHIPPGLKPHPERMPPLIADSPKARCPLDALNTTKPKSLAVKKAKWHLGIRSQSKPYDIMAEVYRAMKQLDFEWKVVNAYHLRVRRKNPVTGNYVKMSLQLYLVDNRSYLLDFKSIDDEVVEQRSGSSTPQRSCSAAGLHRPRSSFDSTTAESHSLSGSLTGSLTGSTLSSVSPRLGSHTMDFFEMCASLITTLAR

Sequence of Rho-associated protein kinase 2 (Homo sapiens) (O75116 whole entry, looked up): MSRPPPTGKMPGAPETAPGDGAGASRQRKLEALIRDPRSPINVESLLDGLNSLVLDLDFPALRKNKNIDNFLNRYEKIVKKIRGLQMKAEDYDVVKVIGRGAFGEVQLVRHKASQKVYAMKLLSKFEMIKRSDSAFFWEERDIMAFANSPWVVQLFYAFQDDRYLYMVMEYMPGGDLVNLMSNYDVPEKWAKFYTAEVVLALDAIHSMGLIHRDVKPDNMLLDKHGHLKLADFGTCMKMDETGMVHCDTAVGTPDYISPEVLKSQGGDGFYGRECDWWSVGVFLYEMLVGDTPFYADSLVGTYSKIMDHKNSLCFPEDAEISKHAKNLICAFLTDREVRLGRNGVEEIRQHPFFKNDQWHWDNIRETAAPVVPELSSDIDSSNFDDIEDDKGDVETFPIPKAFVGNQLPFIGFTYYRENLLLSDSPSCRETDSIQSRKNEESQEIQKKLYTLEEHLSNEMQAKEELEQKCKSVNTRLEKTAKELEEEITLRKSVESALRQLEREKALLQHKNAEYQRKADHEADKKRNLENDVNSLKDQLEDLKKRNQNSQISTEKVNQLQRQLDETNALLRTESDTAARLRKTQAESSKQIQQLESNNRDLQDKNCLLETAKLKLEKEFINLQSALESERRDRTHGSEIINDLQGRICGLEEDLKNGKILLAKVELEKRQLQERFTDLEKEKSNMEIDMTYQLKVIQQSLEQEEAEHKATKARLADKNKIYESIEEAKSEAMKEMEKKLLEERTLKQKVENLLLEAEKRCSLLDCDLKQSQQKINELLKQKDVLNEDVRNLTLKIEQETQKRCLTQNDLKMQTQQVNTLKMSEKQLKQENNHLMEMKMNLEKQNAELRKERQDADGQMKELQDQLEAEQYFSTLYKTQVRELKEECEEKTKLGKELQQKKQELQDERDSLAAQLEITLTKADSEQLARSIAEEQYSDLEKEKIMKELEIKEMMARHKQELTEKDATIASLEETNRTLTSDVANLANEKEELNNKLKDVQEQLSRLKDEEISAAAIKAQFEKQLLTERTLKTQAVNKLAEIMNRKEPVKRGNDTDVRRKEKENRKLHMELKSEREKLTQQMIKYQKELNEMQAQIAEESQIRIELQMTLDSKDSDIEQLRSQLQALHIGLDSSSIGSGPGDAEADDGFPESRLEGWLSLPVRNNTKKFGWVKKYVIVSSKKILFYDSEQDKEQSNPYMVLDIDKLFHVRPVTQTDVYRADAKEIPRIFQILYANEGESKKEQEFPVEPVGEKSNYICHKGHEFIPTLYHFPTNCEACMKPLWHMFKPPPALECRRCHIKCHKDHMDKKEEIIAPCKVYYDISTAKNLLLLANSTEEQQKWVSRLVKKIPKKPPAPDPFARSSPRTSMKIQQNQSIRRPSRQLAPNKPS

Compound	inhibition [1] [%]	inhibition [2] [%]	inhibition [3] [%]	inhibition [4] [%]	inhibition [5] [%]	inhibition [6] [%]	inhibition [7] [%]	inhibition [8] [%]	inhibition [9] [%]	inhibition [10] [%]	inhibition [11] [%]	inhibition [12] [%]	inhibition [13] [%]	inhibition [14] [%]	inhibition [15] [%]	inhibition [16] [%]	inhibition [17] [%]	inhibition [18] [%]	inhibition [19] [%]	inhibition [20] [%]
[O-][S+]1CCN(Cc2ccc(-c3ccc4ncnc(Nc5ccc(OCc6ccccc6)c(F)c5)c4c3)o2)CC1	1.51	0.14	0.33	-0.15	-0.56	-0.51	-0.78	1.48	1.83	0.96	0.29	1.32	0.95	1.18	-1.29	0.74	2.23	0.77	-0.08	0.83
NS(=O)(=O)c1ccc(N/N=C2\C(=O)Nc3ccc(C(=O)NCCc4c[nH]cn4)cc32)cc1	7.56	3	12.4	3.37	12	2.21	11.9	5.36	23.5	4.08	22.2	4.44	14.1	4.28	5.53	3.07	4.22	57.3	86.6	23.9
CCc1cccc(NC(=O)Nc2ccc(Oc3ccc4nc(NC(=O)OC)[nH]c4c3)cc2)c1	18.3	5.32	8.2	1.07	1.59	0.58	0.96	1.52	1.5	-0.02	1.25	0.38	1.59	3.74	-0.81	5.12	3.61	1.46	0.41	-5.13
CNC(=O)c1cncc(/C=C/c2c(Cl)cccc2Cl)c1	1.88	0.61	1.93	1.04	4.53	0.14	1.94	1.97	2.54	0.73	1.63	-0.87	-0.45	0.49	0.48	1.43	2.18	2.85	3.59	6.15
COc1cc(C)c(NC(=O)CN(C)C)cc1Nc1nc(Nc2cccc(F)c2C(N)=O)c2cc[nH]c2n1	11.4	1.26	7.68	9.42	40.7	4.6	23.1	1.22	11.5	3.59	23.1	1.87	-1.3	1.44	0.65	0.69	0.16	1.03	0.78	1.06
Nc1nc(-c2ccccn2)c(-c2ccc3ncccc3n2)s1	2.15	2.83	6.38	1.17	3.4	0.06	1.07	1.71	1.96	0.91	0.55	4.14	2.85	0.04	1.55	2.89	1.48	0.55	2.96	
CC(C)=Cc1cccc2c1/C(=N/Nc1ccc(S(N)(=O)=O)cc1)C(=O)N2	10.1	3.96	20.5	2.45	12.4	1.53	8.42	2.5	16.4	1.61	13.6	0.34	5.74	-2.99	3.04	0.02	0.72	13.9	56.6	3.74
COc1ccccc1Nc1ncc(-c2ccccc2)o1	3.7	4.07	3.77	0.8	23.5	-0.3	0.19	3.05	4.52	0.08	0.95	2.95	4.31	5.64	0.66	4.99	3.37	1.74	3.31	3.16
Cc1cc(O)cc(C)c1/C=C/c1cncc(-c2nn[nH]n2)c1	1.86	2.66	2.33	2.97	1	1.94	1.24	3.53	3.85	2.1	0.92	3.17	2.09	-1.45	1.25	1.96	3.83	3.54	3.56	3.69
Nc1ncnc2occ(-c3ccc(NC(=O)Nc4cc(C(F)(F)F)cc(C(F)(F)F)c4)cc3)c12	41.1	20.3	71.6	3.14	41.1	0.64	9.39	6.07	38.8	0.65	5.35	-0.37	1.38	2.27	2.02	0.27	-0.52	1.68	0.27	-0.39
CC1=C(C(=O)Nc2ccc3[nH]ncc3c2)C(c2ccc3ccccc3c2)CC(=O)N1 (configuration not stated)		77	84.2	3.94	26.4	2.4	21.3	2.26	13.7	1.04	7.45	2.12	7.38	3	16.6	1.33	10.3	7.34	41	2.46
CCn1c(-c2nonc2N)nc2ccncc21	1.28	0.14	0.99	0.57	0.69	0.32	0.16	-0.05	1.68	1.33	1.11	0.13	1.04	2.07	-2.06	0.78	0.08	2.35	0.79	-1.16
CCn1c(-c2nonc2N)nc2cncc(C(=O)N3CCNCC3)c21		3.45	4.33	1.84	3.1	0.8	-0.05	3.17	3.01	1.32	2.55	1.92	4.77	3.56	4.56	5.25	6.39	3.24	4.88	8.15
CS(=O)(=O)Nc1ccc(N/C=C2\C(=O)Nc3ccccc32)cc1	1.4	-0.88	1.99	1.8	9.64	1.88	9.89	0.85	13.8	0.95	11	0.01	12.3	-2.1	1.93	-3.12	-0.79	0.57	12	-0.35
